Inconclusive results are not listed. Entries that show only a call come without a potency. Active and inactive are the calls of the source. The call rests on the fitted dose curve; in most records, active means well fitted curve in the direction sought with a large enough effect; inconclusive means small, poorly fitted or top-dose-only effect, or another doubt; inactive means no such curve, though single readings can be large; an effect the other way counts as inactive or inconclusive.
Target: Nuclear receptor ROR-gamma (Homo sapiens) (UniProt P51449)
Sequence (P51449 whole entry, looked up): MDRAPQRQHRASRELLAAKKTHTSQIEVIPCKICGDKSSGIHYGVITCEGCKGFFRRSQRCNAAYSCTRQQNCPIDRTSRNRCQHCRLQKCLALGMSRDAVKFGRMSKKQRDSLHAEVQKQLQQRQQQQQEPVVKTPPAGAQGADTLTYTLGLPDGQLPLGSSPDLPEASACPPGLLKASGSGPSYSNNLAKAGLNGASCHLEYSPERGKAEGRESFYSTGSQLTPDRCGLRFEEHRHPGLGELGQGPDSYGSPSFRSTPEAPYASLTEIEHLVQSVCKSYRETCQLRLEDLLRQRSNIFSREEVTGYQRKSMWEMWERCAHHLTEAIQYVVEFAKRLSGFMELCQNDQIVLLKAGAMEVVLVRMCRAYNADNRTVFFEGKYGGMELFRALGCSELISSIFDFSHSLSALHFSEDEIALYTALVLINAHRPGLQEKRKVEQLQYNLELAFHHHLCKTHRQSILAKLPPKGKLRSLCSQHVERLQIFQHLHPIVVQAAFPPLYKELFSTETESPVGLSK
Assay: qHTS assay for small molecule antagonists of the retinoid-related orphan receptor gamma (ROR-gamma) signaling pathway (AID 651802);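 further: CHO cells with doxycycline-induced ROR-gamma expression; luciferase reporter luminescence driven by ROR response element; nearly all actives have a fitted effect of over 60% in size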
Settings: ROR-gamma antagonist cell reporter assay; series mostly up to 92.2 µM
In short: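 Doxycycline-induced reporter activity in engineered CHO cells (TET-inducible ROR, RORE-LUC) was measured by luminescence after 16hr compound exposure at 37C.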

Structure (SMILES) | Potency
NCC(O)c1ccc(O)cc1 (centres undefined) | inactive
CCCC(C)(COC(N)=O)COC(=O)NC(C)C (centres undefined) | inactive
CNCC(O)c1ccc(O)cc1 (centres undefined) | inactive

Target: Tyrosine-protein kinase Yes (Homo sapiens) (UniProt P07947)
Sequence (P07947 whole entry, looked up): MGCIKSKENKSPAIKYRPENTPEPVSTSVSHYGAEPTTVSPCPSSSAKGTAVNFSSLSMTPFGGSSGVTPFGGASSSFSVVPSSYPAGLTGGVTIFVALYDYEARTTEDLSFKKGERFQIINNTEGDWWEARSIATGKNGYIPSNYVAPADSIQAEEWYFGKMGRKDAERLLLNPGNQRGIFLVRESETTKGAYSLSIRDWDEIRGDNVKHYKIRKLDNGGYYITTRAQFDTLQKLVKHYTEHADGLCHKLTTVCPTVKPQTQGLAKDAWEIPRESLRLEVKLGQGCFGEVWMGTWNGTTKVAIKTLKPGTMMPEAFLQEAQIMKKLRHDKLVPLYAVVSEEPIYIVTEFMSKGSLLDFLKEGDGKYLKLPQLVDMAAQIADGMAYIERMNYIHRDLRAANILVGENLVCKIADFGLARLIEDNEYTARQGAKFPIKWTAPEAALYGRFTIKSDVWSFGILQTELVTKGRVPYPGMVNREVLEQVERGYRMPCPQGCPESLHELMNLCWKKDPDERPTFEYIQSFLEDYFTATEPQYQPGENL
Assay: qHTS for small molecule inhibitors of Yes1 kinase: Primary Screen (AID 686947); further: nearly all actives have a fitted effect of over 60% in size
Settings: Yes1 kinase biochemical qHTS inhibition; series mostly up to 76.9 µM
In short: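 In this qHTS format, inhibition is expressed relative to DMSO controls with enzyme (maximum) and without enzyme (minimum). The 60 min room-temperature reaction uses 0.1 mM ATP, with ADP detected by luminescence.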

Structure (SMILES) | Potency
COC[C@H]1OC(=O)c2coc3c2[C@@]1(C)C1=C(C3=O)C2CCC(=O)[C@@]2(C)C[C@H]1OC(C)=O (some centres undefined) | inactive
Cn1cc(C2=C(c3cn(C4CCN(Cc5ccccn5)CC4)c4ccccc34)C(=O)NC2=O)c2ccccc21 | inactive
COC1(CS(=O)c2ccccc2)CCN(CCc2c[nH]c3ccc(F)cc23)CC1 (centres undefined) | inactive
Cn1c(CCCC(=O)O)nc2cc(N(CCCl)CCCl)ccc21 | inactive

Test system: not listed separately
Assay: qHTS for small molecule inhibitors of Yes1 kinase: Counter Assay (AID 686950);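 further: no kinase present so only ADP-Glo detection of a fixed ADP amount is tested; luminescence from ADP-Glo reporting ADP in a fixed ATP and ADP mixture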
Settings: series mostly up to 76.9 µM
In short: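 Measuring interference with ADP-Glo, the assay ran 60 min at room temperature on an ATP/ADP mix lacking enzyme. Values were normalized to ATP-plus-ADP (maximum) and ATP-only (minimum) DMSO controls.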

Structure (SMILES) | outcome
COC[C@H]1OC(=O)c2coc3c2[C@@]1(C)C1=C(C3=O)C2CCC(=O)[C@@]2(C)C[C@H]1OC(C)=O (some centres undefined) | inactive
CNC(=O)N1N=C(c2ccc(N)cc2)c2cc3c(cc2CC1C)OCO3 (centres undefined) | inactive
Cn1cc(C2=C(c3cn(C4CCN(Cc5ccccn5)CC4)c4ccccc34)C(=O)NC2=O)c2ccccc21 | inactive
COc1ccc(C(=O)c2c(C)n(CCN3CCOCC3)c3ccccc23)cc1 | inactive
COC1(CS(=O)c2ccccc2)CCN(CCc2c[nH]c3ccc(F)cc23)CC1 (centres undefined) | inactive
CC(O)(CS(=O)(=O)c1ccc(F)cc1)C(=O)Nc1ccc(C#N)c(C(F)(F)F)c1 (centres undefined) | inactive
Cn1c(CCCC(=O)O)nc2cc(N(CCCl)CCCl)ccc21 | inactive

Source: PubChem BioAssay (NCATS)
